Experimental data taken from PubChem BioAssay (NCI).
Compounds without any hit were thinned out: in the full panel of roughly 83,000, 20% have a hit.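 48-hour exposure, single concentration, 96-well plates; percent growth endpoint where 0 means no net growth. Active: below 10.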 Calls of active or inactive are those of the source.

The molecules below were run on SN12C renal (assay: NCI-60 one-dose screen, 48 h (100 = growth as untreated, 0 = no growth, -100 = all killed)). Conditions: 10 µM unless noted.

| Structure (SMILES) | growth |
| --- | --- |
| CCN(C(C)=O)c1ccc([N+](=O)[O-])cc1 | 105% (inactive) |
| O=S(=O)(c1ccc(NC(=S)NCc2cccnc2)cc1)N1CCCCC1 | 36.1% (inactive) |
| O=S1(=O)c2ccccc2Oc2ccccc21 | 96.8% (inactive) |
| C/C(=N\N=C(/C)c1cccc([N+](=O)[O-])c1)c1cccc([N+](=O)[O-])c1 | 81.7% (inactive) |
| OC(CBr)CCBr (configuration not stated) | 96.8% (inactive) |
| CC(=O)NC(CCc1ccc(Cl)c(Cl)c1)c1cccc(O)c(=O)c1 (configuration not stated) | 12.4% (inactive) |
| CCCCCCCCCCCCCCCCCC(=O)NCCNC(=O)CCCCCCCCCCCCCCCCC | 97.2% (inactive) |
| COC1CC(OC(=O)c2ccc([N+](=O)[O-])cc2)C(COC(=O)c2ccc([N+](=O)[O-])cc2)O1 (configuration not stated) | 98.9% (inactive) |
| CC(=O)NC(O)C(Cl)Cl (configuration not stated) | 110% (inactive) |
| CC(=O)c1cccc(O)c1 | 107% (inactive) |
| C1C[S+]2CC[S+]1CC2 | 101% (inactive) |
| COC1OC(C(COC(C)=O)OC(C)=O)C(OC(C)=O)C(OC(C)=O)C1OC(C)=O (configuration not stated) | 107% (inactive) |
| Cn1/c(=N\N=C\c2ccccc2OCCO)sc2ccccc21 | 102% (inactive) |
| CC(C)(N)CO[C@H]1C[C@H]2CC[C@@]1(C)C2(C)C | 100% (inactive) |
| CCCC(=O)CC(=O)c1ccccc1 | 96.3% (inactive) |
| Cc1onc(-c2ccccc2Cl)c1C(=O)Cl | 95.7% (inactive) |
| COC1OC(C(O)C(O)CO)C(O)C(O)C1O (configuration not stated) | 94.1% (inactive) |
| Cc1cc(=O)n(Nc2ccccc2)c(O)c1C#N | 99.4% (inactive) |
| ClCC(Cl)C1CCC(Cl)C(Cl)C1 (configuration not stated) | 104% (inactive) |

| Structure (SMILES) | growth |
| --- | --- |
| C=CCC(O)C=C (configuration not stated) | 101% (inactive) |
| CCOC(=O)c1ccc(Nc2sc(C(=O)c3ccc(Br)cc3)c(N)c2C#N)cc1 | 43.9% (inactive) |
| CNc1ccccc1C(=O)N/N=C/C=C/c1ccccc1 | 48.7% (inactive) |
| CC(C)=CCC[C@@H](C)[C@H]1CC[C@@]2(C)C3=C(CC[C@]12C)[C@@]1(C)CC[C@H](O)C(C)(C)[C@@H]1CC3 | 102% (inactive) |
| Cc1[nH]nc(C(N)=O)c1[N+](=O)[O-] | 98.4% (inactive) |
| CC(O)C(F)(F)C(F)(F)C(F)(F)F (configuration not stated) | 110% (inactive) |
| CC1(C)CCC(C)(C)NC(=S)N1 | 97.1% (inactive) |
| CCOC(=O)CNC | 96.4% (inactive) |
| CCCCNc1ccc(-c2ccc(NCCCC)cc2)cc1 | 81.4% (inactive) |
| O=S(=O)(O)c1ccc(O)c(C2CCCCC2)c1 | 105% (inactive) |
| C1=NCCc2ccccc21 | 102% (inactive) |
| C=CC1=NC(C)(C)CC(C)O1 (configuration not stated) | 99.2% (inactive) |
| Cc1ccc(NC(=S)N2CCOCC2)cc1C | 99.4% (inactive) |
| COC(=O)c1cccc([N+](=O)[O-])c1 | 95.2% (inactive) |
| CCN(CC)CCN1CNC(=S)NC1 | 98.4% (inactive) |
| COc1cc2c(c(OC)c1OC)-c1ccc(SC)c(=O)cc1[C@@H](NC1OC(CO)C(O)C(O)C1O)CC2 (some centres not stated) | 33.6% (inactive) |
| CCOC(C=O)OCC | 102% (inactive) |
| CCOC(=O)CSCCC#N | 97.9% (inactive) |
